In PubChem BioAssay AID686979 (National Center for Advancing Translational Sciences (NCATS), 2013):
The whole screen tested about 420,000 compounds, of which about 50,000 (12%) were called active. About 26% were inconclusive and are not listed. Calls follow the shape of the dose curve; as a rule, active = well fitted inhibition curve with a large enough effect; inconclusive = small, poorly fitted or top-dose-only effect; inactive = flat fitted curve, though single readings scatter. Shown is part of a subset that was picked to be rich in actives.

experiment: qHTS for Inhibitors of human tyrosyl-DNA phosphodiesterase 1 (TDP1): qHTS in cells in presence of CPT; details: chicken DT40 Tdp1-/-;hTDP1 cells + 20 nM CPT, ATP luminescence, 48 h; series mostly up to 46.2 µM; activity change, negative = growth inhibition: at the top concentration; also: nearly all actives have a fitted effect of over 55% in size
In short: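 Cell growth measured by CellTiter-Glo luminescence after a minimum 48 h, 37 C compound exposure with 20 nM CPT in Tdp1-knockout DT40 cells stably expressing hTDP1, seeded 400/well; qHTS titration format.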
% is scaled to controls: 0 for no effect and ±100 for the full control effect; potency is read from the fitted curve at half-maximal effect.

Structure (SMILES)	activity change, negative = growth inhibition	Potency
CCOCCCN1C(=O)C2C(C(=O)Nc3ccc(OCC)cc3)C3C=CC2(O3)C1C(=O)NC1CCCCC1 (configuration not stated)	2.43% (inactive)	–
CC1CCC(NC(=O)c2ccc(N3CCCC3=O)cc2)CC1 (configuration not stated)	-14.2% (inactive)	–
COc1ccc(S(=O)(=O)N2CCC(C(=O)NCc3ccco3)CC2)cc1C	-7.74% (inactive)	–
O=C(CSCc1ccccc1)N1CCc2ccccc21	-9.01% (inactive)	–
O=C(NCCCn1ccnc1)c1cc(Br)c(Br)s1	4.77% (inactive)	–
C=C1C=C(C)n2ncc(C(=O)Nc3ccccc3O)c2N1	-15.4% (inactive)	–
Cc1ccc(-n2ncc3c(=O)[nH]cnc32)c(C)c1	14.5% (inactive)	–
O=C(NC1CCCC1)C1c2ccccc2OCC(=O)N1CC(F)(F)F (configuration not stated)	-9.47% (inactive)	–
CCOc1ccc(CNC(=O)c2ccc3c(c2)nnn3C2CCCC2)cc1	-29.4% (inactive)	–
O=C(NCCc1ccc(F)cc1)c1ccc2nccnc2c1	-16.7% (inactive)	–
COc1cccc(CNC(=O)C(NS(=O)(=O)c2ccc3nc(C)sc3c2)C(C)C)c1 (configuration not stated)	1.78% (inactive)	–
CCOC(=O)N1CCN(C(=O)CSc2nc(=O)n3cccc(C)c3n2)CC1	2.09% (inactive)	–
Cc1ccc(C(=O)NCC(=O)NC2CC2)cc1	-25.1% (inactive)	–
CSCC(NS(=O)(=O)c1ccc(C)cc1)C(=O)O (configuration not stated)	–	inactive
CC(C)=C1SC(N2CCN(c3cccc(C)c3)CC2)=NC1=O	–	20.6 µM (active)
Cc1ccc(NS(=O)(=O)c2ccc(N/N=C/c3ccccc3OCC(=O)O)c([N+](=O)[O-])c2)c(C)c1	1.01% (inactive)	–
CCn1c(=O)c(=O)[nH]c2c(=O)oc3ccc(S(=O)(=O)Nc4ccc(OC)cc4)cc3c21	0.32% (inactive)	–
CC1=CC(=NNS(=O)(=O)c2ccc([N+](=O)[O-])cc2)CC(C)(C)C1	-24.4% (inactive)	–
N#CCSc1nc2ccc(N3CCOCC3)cc2c(=O)n1CCc1ccccc1	–	23.1 µM (active)
Cc1ccc(Cn2c(=O)n(-c3ccc(C)cc3)c(=O)c3c2c2cc(C)ccc2n3C)cc1	7.58% (inactive)	–
Cc1cccc(NC(=O)c2cccnc2Cl)n1	5.42% (inactive)	–
CCC1CN(CCNC(=O)c2ccsc2)Cc2cc(OC)ccc2O1 (configuration not stated)	9.24% [at 9.04 µM] (inactive)	–
Cc1csc(NC(=O)CSc2nc(=O)cc(N)n2-c2ccc(F)cc2)n1	1.68% (inactive)	–
COc1cccc(-n2c(N)cc(=O)nc2SCC(=O)Nc2cc(C)on2)c1	-3.53% (inactive)	–
COc1ccc(-c2n[nH]c(C)c2-c2ccc(OC)c(OC)c2)c(O)c1	–	20.6 µM (active)
COc1ccc(C)cc1-n1c(-c2ccc(C)cc2)cc2c1CC(C)(C)CC2=O	–	8.2 µM (active)
C=CCN1CCN(c2ccncc2S(=O)(=O)N2CCN(C)CC2)CC1	12.7% (inactive)	–
